# Out of some 310,000 compounds screened, about 18,000 (5.8%) were called active. About 22% were inconclusive and are not listed. The call rests on the fitted dose curve; in most records, active means well fitted inhibition curve with a large enough effect; inconclusive means small, poorly fitted or top-dose-only effect, or another doubt; inactive means no such curve, though single readings can be large or run the other way. For the sample, actives were picked, then their nearest neighbours and some compounds at random.
# Test: Primary qHTS for delayed death inhibitors of the malarial parasite plastid, 48 hour incubation
# Settings: P. falciparum luciferase growth in erythrocytes; series mostly up to 28.7 µM; activity change, negative = inhibition: at the top concentration
# Source text: The goal of this screen is to discover new antimalarial compounds that act by inhibiting the development of the apicoplast in the malarial parasite Plasmodium falciparum. The biochemical processes that make this organelle essential for erythrocytic stage parasites are not well understood. However, antibiotics such as azithromycin and tetracycline, which target the apicoplast translational machinery, have a potent antimalarial effect.
# We have developed a cell-based assay that measures parasite growth based on the expression of an integrated copy of a firefly luciferase reporter. To detect small molecules that cause this "delayed death" phenotype, erythrocytes infected with the luciferase-expressing parasites were incubated with compounds for either one or two generations, corresponding to 48 and 96 hours, respectively. Compounds that inhibit parasite growth in the second generation, but not the first, should be enriched in antimalarials that target the apicoplast. Growth inhibition is detected by a decrease in luciferase activity.
# Assay Provider: David Fidock and Eric Ekland, Columbia University
# Keywords: NIH Roadmap, MLPCN, MLI, MLSMR, qHTS, NCGC, qHTS, malaria, luciferase, viability
# Four microliters of culture medium (RPMI 1640 with 0.5% w/v Albumax (GIBCO), 24 mM sodium bicarbonate and 10 ug/mL gentamycin) were dispensed by a Multi-drop Combi into white solid 1536-well plates (Grenier) and 23 nL compound was added by a pin tool. Four microliters of infected erythrocytes (2% hematocrit, 0.1% parasitemia final concentration) in culture medium were dispensed and the plates incubated for 48 hours at 37 C in 5% CO2. Two microliters of luciferase detection reagent was added and luminescence was detected by a ViewLux (PerkinElmer) reader.
# On the % scale 0 is the no-effect control and ±100 the full control effect; potency means the concentration at half of the fitted maximal effect.
SMILES,"activity change, negative = inhibition",Potency
Clc1ccc(C2[C@H]3CN(CC4CCCCC4)[C@H](c4ccccc4)C34CC2(c2cccnc2)C4)cn1 (stereo partly drawn),–,3.7 µM (active)
Cn1nc(-c2ccccc2)c2cc([N+](=O)[O-])ccc21,-3.2% (inactive),–
CCC(C)Sc1nc2c(c(=O)[nH]c(=O)n2C)n1CC(O)COc1cccc2ccccc12 (stereo not drawn),–,10.4 µM (active)
O=C(O)COCC(=O)NCc1csc2ccc(Cl)cc12,32.3% (inactive),–
O=C(CSc1ccc(-c2cccs2)nn1)Nc1ccccc1F,26% (inactive),–
COc1ccccc1CNC(=O)C1CCN(S(C)(=O)=O)CC1,8.41% (inactive),–
CC(NS(=O)(=O)c1ccc(Br)cc1)C(=O)NCC1CCCO1 (stereo not drawn),6.32% (inactive),–
O=C(CN(Cc1ccccc1)C(=O)CCC(=O)Nc1ccccn1)NCCc1ccccc1,1.95% (inactive),–
Cc1cc(N2C(=O)C(O)=C(C(=O)c3ccc(C)o3)C2c2ccc(OCc3ccccc3)cc2)no1 (stereo not drawn),5.29% (inactive),–
Cc1c(CCOC(=O)CC23CC4CC(CC(C)(C4)C2)C3)sc[n+]1Cc1ccc([N+](=O)[O-])cc1,–,2.62 µM (active)
CC(NC(=O)COc1cccnc1[N+](=O)[O-])c1ccc(Cl)cc1Cl (stereo not drawn),-9.92% (inactive),–
N#Cc1cccc(NC(=O)C2CCCN(C(=O)c3ccc(Cl)cc3)C2)c1 (stereo not drawn),–,9.28 µM (active)
O=S(=O)(c1cccc(Cn2nnc(-c3ccc(F)cc3)n2)c1)N1CCOCC1,0.852% (inactive),–
O=C(NCc1ccc2c(c1)OCO2)c1cc(F)c(F)cc1Cl,65.5% (inactive),–
COc1ccc(C(=O)Oc2cc(/C=N/NS(=O)(=O)c3ccc(C)cc3)ccc2OC)cc1,-2.4% (inactive),–
O=C1N=C(N2CCOCC2)S/C1=C\C=C/c1ccccc1,123% (inactive),–
O=C(Nc1cccc(C(=O)N2CCCC2)c1)c1ccccc1,13.1% (inactive),–
COc1cccc(C(C(=O)NC2CCCC2)N(C(=O)c2ccco2)c2cccc(C(C)=O)c2)c1OC (stereo not drawn),–,1.85 µM (active)
CC(=O)Nc1ccc(NC(=O)CCCNC(=O)c2ccc(Cl)cc2)cc1,5.13% (inactive),–
COc1ccccc1C(=O)NCCC(=O)N(C)Cc1cccnc1,-25.2% (inactive),–
CC(C)CCNC(=O)c1ccc2c(Cl)c3c(nc2c1)CCC3,50.2% (inactive),–
COCCn1cnc2c1c(=O)n(CC(=O)NN)c(=O)n2Cc1ccccc1,-4.05% (inactive),–
CC(Oc1ccccc1)C(=O)Nc1oc(-c2ccco2)c(-c2ccco2)c1C#N (stereo not drawn),33.3% (inactive),–
COCCCn1c(SCC(=O)NC2CCCC2)nnc1-c1ccccc1,0.923% (inactive),–
CCCc1nn(C)c2c(=O)[nH]c(-c3cc(S(N)(=O)=O)ccc3OCC)nc12,-11.5% (inactive),–
COc1ccc(C(CNC(=O)c2ccc(S(=O)(=O)Nc3ccccc3F)cc2)N(C)C)cc1 (stereo not drawn),21.9% (inactive),–
COc1ccc(S(=O)(=O)N2CCN(C(=O)NC3CCCCC3)CC2)cc1,6.95% (inactive),–

SMILES,"activity change, negative = inhibition",Potency
O=C(Nc1cccc(Cl)c1N1CCOCC1)c1cccnc1,-0.0104% (inactive),–
COc1ccc(O)c(C(=O)c2cnc3c(c2)c(-c2ccc(F)cc2)c(C#N)c(=O)n3C)c1,–,1.65 µM (active)
CCOC(=O)N1CCN(C(=O)COC(=O)c2cccc(S(C)(=O)=O)c2)CC1,22.3% (inactive),–
CCc1nnc(NS(=O)(=O)c2ccc(N=Cc3c(C)[nH]n(-c4ccc(C)cc4)c3=O)cc2)s1,1.12% (inactive),–
C/C(=N\N=C(N)N)c1ccc(Cl)cc1,–,6.57 µM (active)
COc1ccc(/C=C/C(=O)c2ccc(OC)cc2O)cc1,34.8% (inactive),–
O=C(CC1CCCCC1)Nc1c2c(nn1-c1ccc(F)cc1)CS(=O)(=O)C2,-10.4% (inactive),–
CN(C)S(=O)(=O)c1ccc(C(=O)NCCN=C2NS(=O)(=O)c3ccccc32)cc1,1.74% (inactive),–
Cc1ccc(S(=O)(=O)N2CCCCC2)cc1C(=O)N(C)CC(=O)Nc1cccc(F)c1,0.872% (inactive),–
CCc1ccc(OCC(=O)OC(C)C(=O)NC2CC2)cc1 (stereo not drawn),75.2% (inactive),–
O=C(Nc1ccc(NC(=O)c2ccccc2F)cc1)c1ccccc1F,23.2% (inactive),–
O=C(NCC(c1cccs1)N1CCOCC1)c1cc(Cl)ccc1[N+](=O)[O-] (stereo not drawn),-1.55% (inactive),–
Cc1ccc(S(=O)(=O)N2CCN(c3ccccc3)CC2)cc1C,13.1% (inactive),–
CCC1CCCCN1CCCNC(=O)c1cc2c(Cl)nc3ccccc3c2s1 (stereo not drawn),–,11.7 µM (active)
CCOC(=O)c1c(CN2CCOCC2)n(-c2ccccc2)c2ccc(O)cc12,–,10.4 µM (active)
O=C(N/C(=C\c1ccc([N+](=O)[O-])cc1)C(=O)N1CCCCC1)c1ccco1,2.5% (inactive),–
CCN1/C(=C/c2ccc3ccc(C)cc3[n+]2CC)Sc2ccccc21,–,1.17 µM (active)
CCOC(=O)Cc1csc(NC(=O)CSc2ccc(Br)cc2)n1,–,10.4 µM (active)
CCN1CCN(C2CCCCC2NS(=O)(=O)c2ccc(Cl)cc2)CC1 (stereo not drawn),3.88% (inactive),–
Cc1cc(NC(=O)Nc2c[nH]c(=O)[nH]c2=O)ccc1Br,44.9% (inactive),–
CC(=O)Nc1nc(C)c(-c2csc(Nc3ccc(S(N)(=O)=O)cc3)n2)s1,5.4% (inactive),–
Cc1ccc(C)c(OCCC(=O)OCC(=O)NC(=O)NCc2ccccc2)c1,-8.03% (inactive),–
CC(=O)c1ccc(NC(=O)C2CCCN2S(=O)(=O)c2cccs2)cc1 (stereo not drawn),-16.3% (inactive),–
N#CC1=C(SCc2ccccc2)NC(=O)C(C#N)C12CCCC2 (stereo not drawn),5.15% (inactive),–
Cc1cc(NC(=O)CSc2nc3cc(Cl)ccc3c(=O)n2Cc2ccco2)no1,13% (inactive),–
CC(=O)C1=C(C)NC2=C(C(=O)CC(C)(C)C2)C1C (stereo not drawn),-10.5% (inactive),–

# — PubChem BioAssay AID504832 (National Center for Advancing Translational Sciences (NCATS), 2011)
